# Activity calls are given as the source filed them.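 How the source made its calls, unless noted: active means inhibition above 20% together with a positive visual image hit; inconclusive means visual image hit but inhibition not above 20%; inactive means no visual image hit.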
# Legend:
# [1] = inhibitors of TNFa-induced NFkB p65 translocation, primary screen, imaging, HUVEC, MLSMR starter and 10KST1 sets (AID 438); details: HUVEC TNFa-induced p65 nuclear translocation; cell count: measured here: nuclei count (cytotoxicity indicator), at 2.08 µM; inhibition: at 2 µM, stronger effect = higher value, 0% TNFa-plus-vehicle, 100% no-TNFa wells;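 further: compound added about 3h40 before a 20 min TNFalpha stimulation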;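 on inhibition: signal is the nuclear over cytoplasmic p65 intensity ratio per well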
# [2] = inhibitors of mutant huntingtin aggregation, primary screen, imaging, exon1htt(103Q)mCFP cells, high-content imaging (AID 483;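 active means visual image review flags a hit and inhibition of aggregation exceeds 20%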;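 further: compound exposure lasted 3 days before fixation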;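 on nuclei count: percent of the per-plate median nuclei count of sample wells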); details: exon1htt(103Q)mCFP cell line, aggregate imaging, at 2 µM; inhibition of aggregation: stronger effect = higher value; nuclei count: measured here: cell count, toxicity
# [3] = inhibitors of E-selectin induction by TNFa, primary screen, imaging, HUVEC, immunofluorescence, MLSMR starter and 10KST1 sets (AID 487;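 active means visually confirmed hit in the image check and inhibition above 20%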;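 on inhibition: signal is fraction of cell area covered by stained E-selectin grains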;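 on nuclei count: 100% = median nuclei count of all wells on the same plate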); details: HUVEC TNFalpha-induced E-selectin immunofluorescence imaging, at 2 µM; inhibition: stronger effect = higher value; nuclei count: measured here: cell number, toxicity
# [4] = biological target: Voltage-gated potassium channel subunit beta-2 (Rattus norvegicus) (UniProt P62483); assay: KvBeta enzyme negative modulators, primary screen, biochemical, NADPH fluorescence (AID 622;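 active means fluorescence slope higher than the sample average by over 3 SD, cut at about -0.22 in these data, passing the limit was not always enough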;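 further: slope of raw intensity against log time taken from 70 to 1610 s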); details: recombinant KvBeta, 4-cyanobenzaldehyde reduction, at 10 µM, stronger effect = higher value
# [5] = biological target: Voltage-gated potassium channel subunit beta-2 (Rattus norvegicus) (UniProt P62483); assay: KvBeta positive modulators, primary screen, biochemical, NADPH fluorescence (AID 623;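 active means NADPH fluorescence slope more negative than the mean of all samples by about 3 SD, 99.7% confidence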;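 further: fluorescence intensity change per second fitted from 20 to 320 s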); details: Recombinant KvBeta, NADPH fluorescence decrease slope, 10 min; at 10 µM; stronger effect = lower value
# [6] = biological target: Alpha-2C adrenergic receptor (Homo sapiens) (UniProt P18825); assay: modulators of alpha2C/GIRK thallium flux, primary screen, cell-based, HEK293 alpha2C/GIRK1/2 (AID 624;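 active means fluorescence slope after compound addition differing from the mean of all screened samples at 99.7% confidence, in either direction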;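 further: slope of fluorescence ratio to pre-addition baseline per second over 15 to 24 s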); details: thallium flux BTC fluorescence, at 10 µM, actives lie on both sides
# [7] = inhibitors of Sendai virus-induced IRF3 signaling, primary screen, TLR/RLR signaling modifier project, cell-based, Sendai virus stimulus, luciferase, 10K MLSCN set (AID 602276;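 active means inhibition at or above 50% at 10 µM; inactive means inhibition below 50%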;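 further: firefly luciferase from ISG56 promoter only with Renilla not read in this screen; 0% = Sendai virus plus DMSO and 100% = medium plus DMSO without virus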); details: HEK293 RL24 IRF3 luciferase reporter, at 10 µM, stronger effect = higher value
# [8] = inhibitors of poly I:C-induced TLR3 signaling, primary screen, cell-based, poly I:C stimulus, luciferase, 10K MLSCN set (AID 602277;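 active means inhibition of the reporter signal at or above 50%; inactive means inhibition below 50%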); details: HEK293-TLR3 RL24 IRF3 luciferase reporter, at 10 µM, stronger effect = higher value
# Voltage-gated potassium channel subunit beta-2 (Rattus norvegicus), sequence (P62483 whole entry, looked up): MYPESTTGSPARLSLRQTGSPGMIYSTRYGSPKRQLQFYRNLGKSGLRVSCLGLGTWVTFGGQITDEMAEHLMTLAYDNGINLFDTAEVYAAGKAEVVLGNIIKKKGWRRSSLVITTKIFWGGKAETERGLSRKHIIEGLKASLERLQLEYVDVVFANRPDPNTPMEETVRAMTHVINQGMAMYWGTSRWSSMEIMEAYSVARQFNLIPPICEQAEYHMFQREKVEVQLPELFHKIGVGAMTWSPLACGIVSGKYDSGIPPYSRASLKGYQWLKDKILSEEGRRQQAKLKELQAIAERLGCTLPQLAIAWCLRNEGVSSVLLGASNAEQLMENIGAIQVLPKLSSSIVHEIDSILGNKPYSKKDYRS
# Alpha-2C adrenergic receptor (Homo sapiens), sequence (P18825 whole entry, looked up): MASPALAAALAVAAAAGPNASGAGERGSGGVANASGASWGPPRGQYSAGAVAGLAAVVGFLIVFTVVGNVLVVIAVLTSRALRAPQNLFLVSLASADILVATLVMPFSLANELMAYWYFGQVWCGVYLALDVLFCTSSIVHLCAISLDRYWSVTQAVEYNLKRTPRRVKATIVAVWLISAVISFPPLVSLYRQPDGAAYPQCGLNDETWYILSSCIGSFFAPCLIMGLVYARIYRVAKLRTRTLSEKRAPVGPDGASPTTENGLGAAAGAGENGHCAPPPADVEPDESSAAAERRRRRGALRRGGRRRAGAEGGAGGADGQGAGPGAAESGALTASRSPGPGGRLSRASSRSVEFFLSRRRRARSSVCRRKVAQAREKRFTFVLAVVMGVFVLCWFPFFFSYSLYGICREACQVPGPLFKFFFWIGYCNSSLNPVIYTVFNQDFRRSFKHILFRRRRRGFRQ
SMILES,cell count [1],inhibition [1],inhibition of aggregation [2],nuclei count [2] [%],inhibition [3],nuclei count [3] [%],fluorescence slope [4],NADPH fluorescence slope [5],slope [6],inhibition [7],inhibition [8]
CC(C)[C@H](NC(=O)NC1CCCC1)C(=O)O,252,2.5% (inactive),7.6% (inactive),87.5,3.3% (inactive),91.7,-0.462 (inactive),2e-05 (inactive),0.0056 (inactive),5.42% (inactive),16.1% (inactive)
CCN1CCCC1CNC(=O)c1cc2c(=O)n(C)c3ccccc3c2n1C (stereo not drawn),656,-5% (inactive),-28.9% (inactive),113,-41.6% (inactive),114,-0.55 (inactive),2.6e-06 (inactive),0.00775 (inactive),2.48% (inactive),40.8% (inactive)
Cc1cccc(NC(=O)c2ccc3ccccc3n2)n1,408,-4.5% (inactive),0.8% (inactive),86.6,-50.9% (inactive),95.8,-0.303 (inactive),-1.5e-05 (inactive),0.0061 (inactive),-11.1% (inactive),-91.5% (inactive)
Cc1ccc2[nH]c(=O)c(CN(CCCN3CCOCC3)C(=O)Nc3cccc(Cl)c3)cc2c1,724,21.3% (inactive),-15.9% (inactive),89,8% (inactive),131,-0.597 (inactive),-5.2e-05 (inactive),0.00418 (inactive),13.4% (inactive),4.8% (inactive)
CN1CCN(C(c2cccc(C(F)(F)F)c2)c2nnnn2C(C)(C)C)CC1 (stereo not drawn),337,-6% (inactive),32.7% (inactive),73.7,-68.4% (inactive),94.8,-0.591 (inactive),-2.7e-05 (inactive),0.00442 (inactive),19.1% (inactive),22.7% (inactive)
Cc1ccccc1OCCn1c(=O)oc2ccccc21,316,-4.7% (inactive),-1.9% (inactive),144,-43.9% (inactive),128,-0.353 (inactive),-8e-06 (inactive),0.00518 (inactive),5.52% (inactive),-6.56% (inactive)
Cc1onc(-c2c(Cl)cccc2Cl)c1C(N)=O,406,6.3% (inactive),-2.8% (inactive),98.3,-52% (inactive),98.7,-0.5 (inactive),2.7e-05 (inactive),0.00603 (inactive),-11.6% (inactive),7.29% (inactive)
O=C(Cn1nnc(-c2ccc(CN3CCOCC3)cc2)n1)NC1CCCCC1,447,0.3% (inactive),7.3% (inactive),108,-20.9% (inactive),118,-0.584 (inactive),-4.1e-05 (inactive),0.0043 (inactive),14% (inactive),9.43% (inactive)
CC(=O)C(Sc1ncnc2c1nnn2-c1ccc(F)cc1)C(=O)N(C)C (stereo not drawn),464,-2.2% (inactive),2.3% (inactive),89.3,-51.7% (inactive),114,-0.492 (inactive),-1.7e-05 (inactive),0.00752 (inactive),-3.3% (inactive),-23.2% (inactive)
CCOC(=O)c1c(C)[nH]c(C)c1C(=O)COC(=O)CNC(=O)c1ccc(OCC)cc1,708,-2.2% (inactive),5.2% (inactive),63.7,-19.4% (inactive),104,-0.456 (inactive),2.3e-05 (inactive),0.00496 (inactive),14.3% (inactive),28.6% (inactive)
COC(=O)c1ccc(CSc2nc3c(cnn3-c3ccc(F)cc3)c(=O)[nH]2)o1,653,-12.7% (inactive),-1.4% (inactive),106,-44.8% (inactive),113,-0.545 (inactive),5.2e-05 (inactive),0.00536 (inactive),-5.97% (inactive),18.8% (inactive)
COC(=O)c1sc(N2C(=O)C(O)=C(C(=O)c3ccc(C)o3)C2c2ccc(F)cc2)nc1C (stereo not drawn),325,3% (inactive),10.4% (inactive),96.6,35.1% (inactive),109,-0.419 (inactive),-5.6e-05 (inactive),0.0054 (inactive),18.3% (inactive),4.43% (inactive)
Cn1c(C(=O)N2CCN(C(=O)c3ccco3)CC2)cc2c(=O)n3ccccc3nc21,323,-3.3% (inactive),-13.8% (inactive),111,-116% (inactive),118,-0.00798 (active),7.5e-06 (inactive),0.00582 (inactive),10.9% (inactive),18% (inactive)
COc1ccc(-c2ccc(=O)n(Cc3cc(=O)n4ccccc4n3)n2)cc1,789,-6.4% (inactive),-19.1% (inactive),99.5,-101% (inactive),140,-0.108 (inactive),-3.8e-05 (inactive),0.00509 (inactive),7.67% (inactive),12.2% (inactive)
Cc1ccc(-c2noc(C3CCCN(C(=O)c4ccccc4)C3)n2)o1 (stereo not drawn),490,5.2% (inactive),-19.1% (inactive),112,-102% (inactive),125,-0.372 (inactive),-1.7e-05 (inactive),0.00371 (inactive),-20% (inactive),-111% (inactive)
Cc1nnc(SCC(=O)N2c3ccccc3CC2C)s1 (stereo not drawn),528,-31.1% (inactive),5.8% (inactive),55.7,-46.9% (inactive),136,-0.521 (inactive),-5.2e-05 (inactive),0.00417 (inactive),4.91% (inactive),-5.96% (inactive)
Cc1nn(-c2ccccc2)c(Cl)c1C(=O)NCC(=O)O,296,3.9% (inactive),-6.8% (inactive),100,-22.6% (inactive),117,-0.399 (inactive),-6.1e-05 (inactive),0.00396 (inactive),11.2% (inactive),25.8% (inactive)
O=C(c1ccccc1-c1nc(-c2ccccc2)no1)N1CCCC1,600,-8.6% (inactive),0.7% (inactive),90.5,51% (inactive),85.6,-0.534 (inactive),-2.8e-05 (inactive),0.00572 (inactive),-20.5% (inactive),-38.1% (inactive)
CC(=O)c1cc(-c2ccc(F)cc2)n(CCC(=O)Nc2cc(C)[nH]n2)c1C,360,0% (inactive),-4.1% (inactive),102,0% (inactive),118,-0.507 (inactive),-3.1e-05 (inactive),0.00525 (inactive),4.04% (inactive),25.9% (inactive)
Cc1ccc(-n2ncc3c(=O)[nH]c(SCC(=O)N4CCN(c5ccccc5)CC4)nc32)cc1,229,-8.5% (inactive),12.5% (inactive),93.6,-22.6% (inactive),118,-0.358 (inactive),-1.3e-05 (inactive),0.00346 (inactive),9.1% (inactive),23.7% (inactive)
Cc1nnc(SCc2ccccc2)n1N,465,2.9% (inactive),-11.7% (inactive),101,-16.8% (inactive),119,-0.494 (inactive),-4.1e-05 (inactive),0.00525 (inactive),16.3% (inactive),16.6% (inactive)
Fc1ccc(NCc2nnc(SCc3nnc(-c4ccccc4)o3)n2CC2CCCO2)cc1 (stereo not drawn),571,-9.7% (inactive),-6% (inactive),56.6,14.2% (inactive),90.9,-0.528 (inactive),3.2e-05 (inactive),0.00596 (inactive),-28.3% (inactive),-12.4% (inactive)
COc1ccc(Cc2nc(-c3ccc(NC(=O)c4cccnc4)cc3)no2)cc1,609,9.6% (inactive),23.4% (inactive),121,-45.6% (inactive),96.3,-0.6 (inactive),-5e-05 (inactive),0.0059 (inactive),-8.06% (inactive),-67.3% (inactive)
COc1ccc(N2CCN(CCCNC(=O)CC3Oc4ccc(C)cc4NC3=O)CC2)cc1 (stereo not drawn),581,0.9% (inactive),11.6% (inactive),104,-40.7% (inactive),130,-0.472 (inactive),1.7e-05 (inactive),0.00619 (inactive),12.9% (inactive),22.1% (inactive)
CCOC(=O)N1CCC(Nc2ncnc3c2cnn3-c2ccc(C)cc2C)CC1,684,-0.8% (inactive),6.9% (inactive),92.6,-36.3% (inactive),124,-0.529 (inactive),-4.5e-05 (inactive),0.00533 (inactive),3.02% (inactive),-54.1% (inactive)
COC(=O)CCC(=O)Nc1ccc(S(=O)(=O)N2CCCCCC2)cc1,743,16.7% (inactive),-20.5% (inactive),97.4,34.8% (inactive),116,-0.496 (inactive),-5.3e-05 (inactive),0.00616 (inactive),8.32% (inactive),24.1% (inactive)
Cc1nn(-c2ccc(F)cc2)c2sc(C(=O)N3CCCCCC3)cc12,465,2% (inactive),1.2% (inactive),83.1,-38.9% (inactive),113,-0.199 (inactive),-3.1e-05 (inactive),0.00645 (inactive),-4.92% (inactive),-14.2% (inactive)
CCc1nnc2sc(-c3cc(-c4ccccc4)nc4ccccc34)nn12,267,5.4% (inactive),7.4% (inactive),87,3.3% (inactive),90.4,-0.436 (inactive),2.9e-06 (inactive),0.00312 (inactive),8.15% (inactive),26.8% (inactive)
